# Compound activity: PubChem, National Center for Advancing Translational Sciences (NCATS)
# Hits are enriched below; roughly 10% of the tested compounds scored in any of these assays.
# VP16 counter – Gal4-VP16 reporter inhibition counter-screen | actives 3.5% (n = 310,000) | AID 2546 | Potency, µM (titrated, usually from 53.6 µM), without a hit: at the top dose activity, negative = inhibition, actives largely listed as inhibitors | Drosophila S2 Gal4-VP16 UAS-luciferase, luminescence, 20 h;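 note: Gal4-VP16 expression switched on by copper sulfate through the metallothionein promoter; % is set by controls: 0 for no effect and ±100 for the full control effect; nearly all actives have a fitted effect of over 50% in size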
# MCF10A rerep – inducers of DNA re-replication in MCF 10A breast cells. AID 624296. actives 2.9% (n = 350,000). Potency, µM (top dose mostly 46.1 µM), for inactives: top-dose activity, positive = re-replication, actives largely listed as activators. MCF 10A DNA re-replication, Hoechst nuclear intensity, 48 h; note: % of control where 0% means no effect; nearly all actives have a fitted effect of over 50% in size
# KB-V1 MDR tox – kills drug-selected multidrug resistant KB-V1 cells | actives 3.4% (n = 400,000) | Potency, µM (series often up to 46.1 µM), actives largely listed as cytotoxic | KB-V1 MDR cells viability, CellTiter-Glo, 72 h; note: % is set by controls: 0 for no effect and ±100 for the full control effect; nearly all actives have a fitted effect of over 60% in size
#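 Cytotoxicity via CellTiter-Glo luminescence after 72 h compound exposure at 37 degrees C. Cells: drug-selected KB-V1 line, DMEM phenol-red free plus 10% FBS. Compounds tested at multiple concentrations; normalized data fitted to concentration-effect curves.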
# KB-3-1 cytotox – kills parental KB-3-1 adenocarcinoma cells; KB-3-1 viability, CellTiter-Glo ATP luminescence, 72 h; AID 1347075; actives 1.4% (n = 400,000); Potency, µM (titrated, usually from 46.1 µM), most hits filed as cytotoxic; note: % is set by controls: 0 for no effect and ±100 for the full control effect; nearly all actives have a fitted effect of over 60% in size
#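 Cells are dispensed, compounds pinned in, plates held at 37 °C for 72 h, then CellTiter-Glo is added and luminescence read after 10 minutes. Cell line: parental KB-3-1 in phenol-red-free DMEM, 10% FBS.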
# RORg inh – ROR gamma (mouse) transcription inhibition; P51450; Drosophila S2 Gal4-RORgamma UAS-luciferase reporter, 20 h; Potency, µM (highest dose often 53.6 µM), for inactives: at the top dose activity change, negative = inhibition, most hits filed as inhibitors; actives 5.4% (n = 310,000); note: % is set by controls: 0 for no effect and ±100 for the full control effect; nearly all actives have a fitted effect of over 60% in size
# Target sequence (P51450 whole entry, looked up, the tested form may be a part): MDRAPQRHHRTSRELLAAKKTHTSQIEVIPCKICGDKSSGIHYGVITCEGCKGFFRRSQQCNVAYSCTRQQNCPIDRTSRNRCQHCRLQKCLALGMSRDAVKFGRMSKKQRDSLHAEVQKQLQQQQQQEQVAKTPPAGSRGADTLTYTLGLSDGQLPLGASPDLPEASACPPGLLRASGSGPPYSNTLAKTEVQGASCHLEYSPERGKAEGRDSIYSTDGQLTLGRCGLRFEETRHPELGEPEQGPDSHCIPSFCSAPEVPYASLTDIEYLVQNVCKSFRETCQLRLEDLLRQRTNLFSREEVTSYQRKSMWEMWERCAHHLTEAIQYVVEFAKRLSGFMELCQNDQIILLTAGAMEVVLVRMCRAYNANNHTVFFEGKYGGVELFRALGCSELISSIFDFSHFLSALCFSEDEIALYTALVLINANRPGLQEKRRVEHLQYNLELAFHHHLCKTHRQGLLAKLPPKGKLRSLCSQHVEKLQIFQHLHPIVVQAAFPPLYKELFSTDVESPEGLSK
#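 Stably transfected Drosophila Schneider cells are the test system, with ROR gamma fused to Gal4 and luciferase under UAS control; luminescence is read after 20 hr of 700 uM copper sulfate induction at ambient temperature.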
# SW480 rereplic – inducers of DNA re-replication in SW480 colon cancer cells; SW480 DNA re-replication, Hoechst DNA content imaging, 48 h; Potency, µM (series often up to 46.1 µM), inactives show at the highest dose re-replication activation, hits mostly activators; actives 1.8% (n = 340,000); AID 624297; note: % of control where 0% means no effect; nearly all actives have a fitted effect of over 55% in size
#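 Per well, 250 cells were exposed to pinned compound for 48 hr. Nuclear DNA was visualised with Hoechst (40 min, 37 C) and total object intensity recorded by fluorescence scanning.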
# An asterisk follows results filed as active; i = inactive; ? = inconclusive; . = not tested or not shown; [ ] = dose if it differs, or a comment. Calls come from the whole dose curve; as a rule, active = well fitted curve in the direction sought with a large enough effect; inconclusive = small, poorly fitted or top-dose-only effect, or another doubt; inactive = no such curve, though single readings can be large; an effect the other way counts as inactive or inconclusive. Potency is the fitted concentration of half-maximal effect.
SMILES,VP16 counter,MCF10A rerep,KB-V1 MDR tox,KB-3-1 cytotox,RORg inh,SW480 rereplic
Cc1cccc(C)c1NC(=O)C(c1cc2ccccc2o1)N1CCN(C)CC1 (centres undefined),.,.,?,i,.,.
CC(C)c1ccc2nc3sc(C(=O)N4CCc5ccccc5C4)c(N)c3cc2c1,0%,?,i,i,-23%,2%
COc1ccc(NC(=O)c2ccccc2[N+](=O)[O-])cc1,4%,3%,i,i,24%,-1%
Cc1nc(C)c(C(=O)NNS(=O)(=O)c2ccc3ccccc3c2)s1,1µM*,-6%,?,i,?,6%
CCOP(=O)(OCC)c1nc(-c2ccc(Cl)cc2Cl)oc1N1CCCCC1,-24%,16µM*,?,i,21%,7%
CN(c1ccccc1)S(=O)(=O)c1cccc(NC(=O)c2cc(=O)c3ccccc3o2)c1,-9%[10 µM],26µM*,?,i,?,-1%
CCOCCCNC(=S)NCCNc1nc2c(C)cccc2cc1C#N,3.2µM*,?,i,i,0.25µM*,?
COc1ccc(NC(=O)COC(=O)C(NC(=O)c2ccc(C)cc2)C(C)C)cn1 (centres undefined),.,-8%,15µM*,i,.,-6%
COCCNC(=O)C1(C)CCCN(CCOc2ccc(Cl)cc2)C1 (centres undefined),.,.,i,i,.,.
O=C(c1ccncc1)N1CCC2(CCCN(Cc3ccncc3)C2)CC1,1%,.,.,.,-15%,.
S=C(NCCc1ccccc1)Nc1ccc(Br)cc1,?,?,18µM*,?,5µM*,-2%
C=CCN1[C@@H](C(C)C)COCCS1(=O)=O,.,.,i,i,.,.
Cc1nnc(NC(=O)c2oc3ccccc3c2C)s1,?,9%,i,i,?,23%
COc1ccc(NC(=O)c2cc(C3CCCCN3S(=O)(=O)c3ccccc3)on2)c(C)c1 (centres undefined),.,.,i,i,.,.
COc1ccc([C@H]2CC(=O)C=C(c3ccc(OC)c(OC)c3)C2)cc1,.,9.2µM*,i,i,.,-7%
CC(=O)OCC(NC(=O)C(C)NC(=O)OC(C)(C)C)C1OC(n2ccc(=O)[nH]c2=O)C(OC(C)=O)C1OC(C)=O (centres undefined),-5%,.,.,.,31%,.
Cc1ccc(NC(=O)c2ccco2)c(NC(=O)COc2ccccc2)c1,-7%,-21%,i,i,23%,-43%
CCn1c(C)nnc1SCC(=O)Nc1ccccc1OC,-4%,0%,i,i,-7%,-2%
Cc1ccc(NS(=O)(=O)c2cc(C(=O)Nc3cccc(N(C)S(C)(=O)=O)c3)ccc2C)c(C)c1,-1%,3%,16µM*,i,?,-8%
CCCCN(CC)CCCNC(=O)Cn1nc(CC)n2c(cc3sccc32)c1=O,.,.,?,i,.,.
CC(/C=N/n1c(-c2ccco2)n[nH]c1=S)=C\c1ccco1,?,-2%,i,i,?,-6%
COc1ccc(-c2cc(OC(=O)c3cccc(Cl)c3)c3c(C)oc(C)c3c(=O)c2)cc1,.,.,i,i,.,.
CC(=O)c1cccc(NC(=S)NC(=O)c2cncc(Br)c2)c1,18µM*,-1%,?,?,10µM*,5%
C[C@H](C[C@H](O)[C@H]1OC1(C)C)C1=C2C[C@H](O)C3[C@@]4(C)CCC(=O)C(C)(C)C4CC[C@]3(C)[C@@]2(C)CC1 (some centres undefined),.,?,3.7µM*,?,.,?
COc1cccc(-c2csc(NNC(=O)c3cccs3)n2)c1,10µM*,11%,i,i,2.2µM*,-2%
SMILES,VP16 counter,MCF10A rerep,KB-V1 MDR tox,KB-3-1 cytotox,RORg inh,SW480 rereplic
CCOC(=O)/C(=C\C=C1/Sc2ccccc2N1CC)C(C)=O,3%,8%,5.2µM*,i,33%,0%
O=C(c1ccccc1)C1OC1C(=O)c1ccccc1 (centres undefined),.,9.2µM*,?,?,.,15µM*
Cc1cc(C(=O)NNc2c(Cl)cccc2Cl)no1,2%,-6%,i,i,?,-14%
CC(=O)OCCc1[nH]c2ccccc2c1C,-8%,14%,i,i,-4%,-5%
Cc1noc(C)c1CSc1nc2ccccc2c(=O)n1-c1ccccc1,-3%,7.3µM*,5.8µM*,5.8µM*,-22%,13µM*
Cc1oc(/C=N/NC(=O)CN(c2ccccc2Cl)S(C)(=O)=O)cc1Br,-6%,2%,i,i,22%,0%
COc1ccc(OC)c(NC(=O)N2CCC(CN3CCCCC3)CC2)c1,.,.,i,i,.,.
CCOC(=O)c1c(NC(=O)C(=O)N/N=C/c2ccc(OCC)cc2)sc2c1CCCCC2,-13%,1%,16µM*,i,-21%,1%
CC(C)C1C(=O)N(Cc2cn(CC3CCCCC3)nn2)CCS(=O)(=O)N1Cc1ccc(-c2ccc(F)nc2)cc1 (centres undefined),.,.,?,16µM*,.,.
O=C(NC(=S)Nc1ccc(N2CCOCC2)cc1)c1cccc(Cl)c1Cl,5µM*,9%,i,i,3.2µM*,-3%
CC(C)Nc1nc(NNc2nc(Cl)nc(NC(C)(C)C)n2)nc(NC(C)C)n1,1.8µM*,?,i,i,0.4µM*,22%
O=C(CCl)N(C1CCCC1)C1CCS(=O)(=O)C1 (centres undefined),16µM*,?,i,?,?,21µM*
CC1CC(C)CN(CCCNC(=O)C2CCCN(S(=O)(=O)N3CC(C)CC(C)C3)C2)C1 (centres undefined),7%,5%,i,i,-21%,4%
Cc1cc(-c2nnc3n2CCCCC3)c(C)n1-c1ccccc1,0%,27%,21µM*,?,19%,-2%
